Test results reported in the supplement of paper PMC8728848.
The sample as a whole holds a higher share of the strongest signals than the screen did.

Tests used:
Experiment in all cases: glycan array binding signal (z-score within array); higher = stronger binding
Conditions in all cases: glycan notation: IUPAC condensed, linker removed
Fuc(a1-2)Gal(b1-3)GalNAc = molecular target: Fuc(a1-2)Gal(b1-3)GalNAc
Outline: (§1)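 The binding signal is a Z-score computed within each array and averaged over linkers. Arrays of the same protein sequence at different concentrations or buffers were also averaged together. Data originate from 3228 arrays in the Consortium for Functional Glycomics database, kept only where the protein sequence was available.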

[1] = molecular target: Fuc(a1-2)Gal(b1-3)GalNAc(a1-3)[Fuc(a1-2)]Gal(b1-4)GlcNAc
Outline: as §1

Fuc(a1-2)Gal(b1-3)GlcNAc = molecular target: Fuc(a1-2)Gal(b1-3)GlcNAc
Outline: as §1

[2] = molecular target: Fuc(a1-2)Gal(b1-3)GlcNAc(b1-2)Man(a1-3)[Fuc(a1-2)Gal(b1-3)GlcNAc(b1-2)Man(a1-6)]Man(b1-4)GlcNAc(b1-4)GlcNAc
Outline: as §1

[3] = molecular target: Fuc(a1-2)Gal(b1-3)GlcNAc(b1-3)Gal(b1-4)Glc
Outline: as §1

Fuc(a1-2)Gal(b1-4)Glc6S = molecular target: Fuc(a1-2)Gal(b1-4)Glc6S
Outline: as §1

[4] = molecular target: Fuc(a1-2)Gal(b1-4)GlcNAc(b1-3)Gal(b1-4)GlcNAc(b1-2)Man(a1-3)[Fuc(a1-2)Gal(b1-4)GlcNAc(b1-3)Gal(b1-4)GlcNAc(b1-2)Man(a1-6)]Man(b1-4)GlcNAc(b1-4)GlcNAc
Outline: as §1

[5] = molecular target: Fuc(a1-2)[Gal(a1-3)]Gal(b1-3)GlcNAc
Outline: as §1

[6] = molecular target: Fuc(a1-2)[Gal(a1-3)]Gal(b1-3)GlcNAc(b1-2)Man(a1-3)[Fuc(a1-2)[Gal(a1-3)]Gal(b1-3)GlcNAc(b1-2)Man(a1-6)]Man(b1-4)GlcNAc(b1-4)GlcNAc
Outline: as §1

[7] = molecular target: Fuc(a1-2)[Gal(a1-3)]Gal(b1-4)GlcNAc
Outline: as §1

[8] = molecular target: Fuc(a1-2)[Gal(a1-3)]Gal(b1-4)[Fuc(a1-3)]Glc
Outline: as §1

[9] = molecular target: Fuc(a1-2)[GalNAc(a1-3)]Gal
Outline: as §1

[10] = molecular target: Fuc(a1-2)[GalNAc(a1-3)]Gal(b1-3)GalNAc(b1-3)Gal(a1-4)Gal(b1-4)Glc
Outline: as §1

[11] = molecular target: Fuc(a1-2)[GalNAc(a1-3)]Gal(b1-3)GlcNAc(b1-2)Man(a1-3)[Fuc(a1-2)[GalNAc(a1-3)]Gal(b1-3)GlcNAc(b1-2)Man(a1-6)]Man(b1-4)GlcNAc(b1-4)GlcNAc
Outline: as §1

[12] = molecular target: Fuc(a1-2)[GalNAc(a1-3)]Gal(b1-4)Glc
Outline: as §1

[13] = molecular target: Fuc(a1-3)[Gal(b1-4)]GlcNAc(b1-6)[Gal(b1-3)GlcNAc(b1-3)]Gal(b1-4)Glc
Outline: as §1

Fuc(a1-4)GlcNAc = molecular target: Fuc(a1-4)GlcNAc
Outline: as §1

[14] = molecular target: Gal(a1-3)Gal(b1-4)GlcNAc(b1-2)Man(a1-3)[Gal(a1-3)Gal(b1-4)GlcNAc(b1-2)Man(a1-6)]Man(b1-4)GlcNAc(b1-4)GlcNAc
Outline: as §1

[15] = molecular target: Gal(a1-4)Gal(b1-3)GlcNAc(b1-2)Man(a1-3)[Gal(a1-4)Gal(b1-3)GlcNAc(b1-2)Man(a1-6)]Man(b1-4)GlcNAc(b1-4)GlcNAc
Outline: as §1

[16] = molecular target: Gal(a1-4)Gal(b1-4)GlcNAc(b1-3)Gal(b1-4)Glc
Outline: as §1

Gal(a1-4)GlcNAc = molecular target: Gal(a1-4)GlcNAc
Outline: as §1

Gal(b1-3)GlcNAc(b1-2)Man = molecular target: Gal(b1-3)GlcNAc(b1-2)Man
Outline: as §1

[17] = molecular target: Gal(b1-3)GlcNAc(b1-2)[Gal(b1-3)GlcNAc(b1-6)]Man(a1-6)[Gal(b1-3)GlcNAc(b1-2)Man(a1-3)]Man(b1-4)GlcNAc(b1-4)GlcNAc
Outline: as §1

[18] = molecular target: Gal(b1-3)GlcNAc(b1-3)Gal(b1-3)GlcNAc
Outline: as §1

[19] = molecular target: Gal(b1-3)GlcNAc(b1-3)Gal(b1-4)[Fuc(a1-3)]GlcNAc
Outline: as §1

[20] = molecular target: Gal(b1-3)GlcNAc(b1-6)Gal(b1-4)GlcNAc
Outline: as §1

[21] = molecular target: Gal(b1-3)GlcNAc(b1-6)GalNAc
Outline: as §1

Gal(b1-4)GlcNAc = molecular target: Gal(b1-4)GlcNAc
Outline: as §1

[22] = molecular target: Gal(b1-4)GlcNAc(a1-6)Gal(b1-4)GlcNAc
Outline: as §1

Gal(b1-4)GlcNAc(b1-2)Man = molecular target: Gal(b1-4)GlcNAc(b1-2)Man
Outline: as §1

B1: PX14379A-bvu-539-28-539 (Bacteroides vulgatus) (protein)
chain: EPYSEIIEEDYVPTEADEIALLATTYSQLRFVMDWYGLFDLQEESGDVIVTPTRPNGWDDGGTYKQMHKHTWDNQQGQPQSIWDYCYKGIANANKILKRADEGFFTEESKPKVVAEVKGVRALWYSILCDTHGNIPIQTSFSEEVPVQSTRKQVFDFIINELKEVMPNLPTEVNKSTYGRLTQWGAKCLMARMYLNAGVYTGTPMWNECLEQCNDIINSGLFSLETNYTDIFKTENSGCVETIFAIPYDEVYNEGDNNGPVFGAHMKFLSSNSRKVFNMQTTPWGGSAANPQFINSYDPDDMRLKYTWLQGDQYSPDGVLITTFPNKLPSIYKTDTDDGYRVGKYEIKVGAKSLLSNDFPYFRYTEVLLMKAECLLRLGQNETEAAHIVSQIRERAFRESAHPEKATVDAAWLKGDTHINYGTLDEKGQIDDAGNTEVVELGGLYDEWGWEFAAEARRRTDMIRFGTYQKKSWFNHTPTANDLNGNSILFPIHLDHLNTNPNLQQNPGYAGK
Q: With B1 as the binder, how does the “glycan array binding signal (z-score)” value (Fuc(a1-2)Gal(b1-3)GalNAc) read?
A: -0.448

Q: What about the “glycan array binding signal (z-score)” value [1] of the same binder?
A: -0.426

Q: What about the “glycan array binding signal (z-score)” value (Fuc(a1-2)Gal(b1-3)GlcNAc) of the same binder?
A: -0.263

Q: What about the “glycan array binding signal (z-score)” value [2] of the same binder?
A: 8.31

Q: And the “glycan array binding signal (z-score)” value [3]?
A: -0.301

Q: And the “glycan array binding signal (z-score)” value (Fuc(a1-2)Gal(b1-4)Glc6S)?
A: -0.232

Q: What about the “glycan array binding signal (z-score)” value [4] of the same binder?
A: 2.29

Q: What about the “glycan array binding signal (z-score)” value [5] of the same binder?
A: -0.419

Q: What about the “glycan array binding signal (z-score)” value [6] of the same binder?
A: 9.25

Q: And the “glycan array binding signal (z-score)” value [7]?
A: -0.199

Q: And the “glycan array binding signal (z-score)” value [8]?
A: -0.231

Q: And the “glycan array binding signal (z-score)” value [9]?
A: -0.215

Q: What about the “glycan array binding signal (z-score)” value [10] of the same binder?
A: -0.369

Q: And the “glycan array binding signal (z-score)” value [11]?
A: 1.23

Q: What about the “glycan array binding signal (z-score)” value [12] of the same binder?
A: -0.321

Q: What about the “glycan array binding signal (z-score)” value [13] of the same binder?
A: -0.44

Q: And the “glycan array binding signal (z-score)” value (Fuc(a1-4)GlcNAc)?
A: -0.18

Q: And the “glycan array binding signal (z-score)” value [14]?
A: 3

Q: What about the “glycan array binding signal (z-score)” value [15] of the same binder?
A: 0.016

Q: And the “glycan array binding signal (z-score)” value [16]?
A: -0.391

Q: What about the “glycan array binding signal (z-score)” value (Gal(a1-4)GlcNAc) of the same binder?
A: -0.226

Q: What about the “glycan array binding signal (z-score)” value (Gal(b1-3)GlcNAc(b1-2)Man) of the same binder?
A: 0.056

Q: What about the “glycan array binding signal (z-score)” value [17] of the same binder?
A: 5.87

Q: And the “glycan array binding signal (z-score)” value [18]?
A: 0.03

Q: And the “glycan array binding signal (z-score)” value [19]?
A: -0.515

Q: What about the “glycan array binding signal (z-score)” value [20] of the same binder?
A: -0.27

Q: What about the “glycan array binding signal (z-score)” value [21] of the same binder?
A: -0.344

Q: What about the “glycan array binding signal (z-score)” value (Gal(b1-4)GlcNAc) of the same binder?
A: -0.29

Q: And the “glycan array binding signal (z-score)” value [22]?
A: -0.203

Q: What about the “glycan array binding signal (z-score)” value (Gal(b1-4)GlcNAc(b1-2)Man) of the same binder?
A: -0.28
